# High-throughput results from PubChem BioAssay.
# KB-V1 cytotox: kills drug-selected multidrug resistant KB-V1 cells; AID 1347076; KB-V1 MDR cells viability, CellTiter-Glo, 72 h; hit rate 3.4% among 400,000; Potency, µM (top dose mostly 46.1 µM), usual class: cytotoxic; further: on the % scale 0 is the no-effect control and ±100 the full control effect; nearly all actives have a fitted effect of over 60% in size
#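 Following 72 h at 37 degrees C with compound, KB-V1 cell viability was read by CellTiter-Glo luminescence, medium being phenol-red-free DMEM plus 10% FBS; concentration-response parameters came from normalized, curve-fitted qHTS data.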
# KB-3-1 tox: KB-3-1 parental cell cytotoxicity; hit rate 1.4% among 400,000; AID 1347075; Potency, µM (top dose mostly 46.1 µM), most hits filed as cytotoxic; KB-3-1 viability, CellTiter-Glo ATP luminescence, 72 h; further: on the % scale 0 is the no-effect control and ±100 the full control effect; nearly all actives have a fitted effect of over 60% in size
#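 Screening of KB-3-1 cells (DMEM, 10% FBS, phenol-red free) ran from lowest to highest compound concentration; after 72 h at 37 °C viability was read luminescently and curves fitted.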
# SW480 rereplic: induces DNA re-replication in SW480 colon adenocarcinoma cells; SW480 DNA re-replication, Hoechst DNA content imaging, 48 h; Potency, µM (series often up to 46.1 µM), for inactives: at the top dose re-replication activation, usual class: activators; hit rate 1.8% among 340,000; further: % of control where 0% means no effect; nearly all actives have a fitted effect of over 55% in size
#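 Hoechst fluorescence of nuclei (405 nm excitation, 500-530 nm emission) measured by plate-scanning imager after 48 hr compound exposure at 37 C; re-replication scored as increased number of nuclei with elevated intensity.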
# MCF10A rerep: DNA re-replication induction in MCF 10a cells | hit rate 2.9% among 350,000 | AID 624296 | MCF 10A DNA re-replication, Hoechst nuclear intensity, 48 h | Potency, µM (series often up to 46.1 µM), for inactives: top-dose activity, positive = re-replication, most hits filed as activators; further: % of control where 0% means no effect; nearly all actives have a fitted effect of over 50% in size
# ELG1 repair inh: ELG1-dependent DNA repair inhibition; HEK293T ELG1-luciferase reporter, luminescence, 16 h; DNA damage induced by 5-fluorouridine; Potency, µM (doses to about 46.1 µM), for inactives: at the top dose activity change, negative = inhibition, hits mostly inhibitors; hit rate 2.3% among 330,000; AID 504467; further: on the % scale 0 is the no-effect control and ±100 the full control effect; nearly all actives have a fitted effect of over 55% in size
#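 5-Fluorouridine DNA damage + compound/DMSO, 2,000 cells/well, 16 h, 37 °C/5% CO2. ONE-Glo, 30 min RT, luminescence. Readout = decrease in reporter signal.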
# An asterisk follows results filed as active; i = inactive; ? = inconclusive; nt = no result shown; ! = a repeat was not active; [ ] = dose if it differs, or a comment. Compounds with a hit are over-represented: about 8.1% of the library has one in this group of screens. The call rests on the fitted dose curve; in most records, active means well fitted curve in the direction sought with a large enough effect; inconclusive means small, poorly fitted or top-dose-only effect, or another doubt; inactive means no such curve, though single readings can be large; an effect the other way counts as inactive or inconclusive. Potency means the concentration at half of the fitted maximal effect.
SMILES,KB-V1 cytotox,KB-3-1 tox,SW480 rereplic,MCF10A rerep,ELG1 repair inh
O=C(CCc1c[nH]c2ccccc12)N1CCN(S(=O)(=O)c2ccccc2)CC1,i,i,-102%,10%,-7%
CCCOC(=O)c1ccc(Oc2cn[nH]c2-c2ccc(O)cc2O)cc1,i,?,6%,?,0%
CCOC(=O)N1CCC(NC(=O)c2cc(S(=O)(=O)N(CC)CC)ccc2F)CC1,?,i,0.73µM*,-13%,-11%
Cc1ccc(CNC(=O)C2CCN(Cc3nc(-c4ccccc4C)oc3C)CC2)cc1,i,i,nt,nt,nt
O=[N+]([O-])c1ccc(N/N=C/c2sc(N3CCOCC3)nc2-c2ccccc2)c(S(=O)(=O)Nc2ccc(Cl)cc2)c1,i,2.3µM*,10µM*,?,?
COc1ccc(C(=O)Nc2sc3c(c2C(=O)NCc2ccco2)CCCC3)cc1OC,i,i,-6%[9.22 µM],20%,16µM*
CN(Cc1cccs1)C(=O)c1ccc(S(=O)(=O)N2CCCCC2)cc1,?,i,-1%,5%,-9%
Cc1ccccc1NC(=O)/C=C/c1ccc([N+](=O)[O-])s1,?,?,0.16µM*,1.6µM*,?
Cc1c(C(=O)Nc2cccc(C(F)(F)F)c2)sc2nc[nH]c(=O)c12,i,i,nt,nt,nt
CS(=O)(=O)c1ccc(Cl)c(NC(=O)COC(=O)CNC(=O)c2sc3ccccc3c2Cl)c1,i,i,?,-30%,9%
CC(C)C(=O)Nc1nnc(CSCc2ccccc2F)s1,18µM*,i,-3%,2%,?
CCOC(=O)C1=C(O)C(=O)NC(c2ccccc2)=C(OC2CCCCC2)C1,15µM*,?,-1%,3%,11%
CCOC(=O)N1CCC(NC(=O)CS(=O)(=O)Cc2nc(-c3cccc(Cl)c3)oc2C)CC1,i,i,?,10%,15µM*
CCc1ccccc1N(C)C(=O)CCc1nc(-c2ccc(C)cc2)no1,18µM*,i,1%,1%,?
O=C(c1cc(-c2ccccc2)nc2ccccc12)N1CCCc2ccccc21,?,i,?,13%,18µM*
Cc1c(Cl)c([N+](=O)[O-])nn1CCCC(=O)Nc1cc(Oc2ccccc2)cc([N+](=O)[O-])c1,?,i,-19%,-1%,3%
CCC(=O)OCCNc1cc(Sc2nc3ccccc3[nH]2)c2nonc2c1[N+](=O)[O-],i,23µM*,10µM*,1.3µM*,-11%
CCc1noc(C)c1C(=O)Nc1ccc(C)c(S(=O)(=O)N2CCCCCC2)c1,7.3µM*,i,14%,11%,?
Cn1c(=O)c2c(ncn2CCCc2ccccc2)n(C)c1=O,15µM*,?,-9%,0%,?
O=C(N/C(=C/c1ccc(Br)cc1)c1nc2ccccc2[nH]1)c1ccco1,i,i,0%,-7%,12%
COc1ccccc1[C@H]1C(c2cccc(C)c2)=NN(c2ccccc2)[C@@H]1CO,i,i,0.33µM*,?,-25%
CC(OC(=O)c1cccc(N(C)C)c1)C(=O)N1CCc2ccccc2C1 (stereo not drawn),8.2µM*,i,-1%,12%,?
CN(C)c1ccc2c(c1)C(=NO)c1ccccc1-2,i,i,-4%,1%,nt
N#Cc1c(N)n(CCOC(=O)c2cccc(Br)c2)c2nc3ccccc3nc12,i,i,?,?,nt
O[C@H]1C[C@H](c2ccccc2)N(CC2CCCCC2)C[C@@H]1n1cc(C2CC2)nn1,i,?,nt,nt,nt
SMILES,KB-V1 cytotox,KB-3-1 tox,SW480 rereplic,MCF10A rerep,ELG1 repair inh
O=C(NCCSc1ccccc1)c1cncc(Br)c1,i,i,-8%,-5%,?
O=C(Nc1ccc2c(c1)OCO2)c1cc(-c2ccc(O)cc2)on1,i,i,?,10µM*,?
CCOc1ccc(CCNC(=O)Nc2ccccc2C)cc1OCC,?,i,-5%,0%,2%
COCCn1c(SCC(=O)N2CCCCC2)nc2ccccc2c1=O,4.1µM*,i,-1%,-6%,6%
O=c1c(S(=O)(=O)c2ccc(Cl)cc2)cn(Cc2ccc(F)cc2)c2ccc(F)cc12,i,i,nt,nt,nt
COc1ccc(CN2CCN(C(C)C(=O)N3CCc4ccccc43)CC2)cc1OC (stereo not drawn),i,i,-7%,-1%,-6%
CN1CCN(S(=O)(=O)c2ccc(N3CCN(c4ccccc4Cl)CC3)nc2)CC1,i,i,-11%,?,11%
Cc1cc(C)c(S(=O)(=O)Nc2ccccc2)c(C)c1,18µM*,i,4%,9%,nt
CCOC(=O)C1CCCN(C(=O)CCNS(=O)(=O)c2ccc(Br)cc2)C1 (stereo not drawn),i,?,?,4%,-4%
Oc1c(Cl)cc(Cl)c2cccnc12,i,?,3.8µM*,6.7µM*,2.3µM*
O=C(Nc1cc(Sc2ccccn2)cc([N+](=O)[O-])c1)c1ccc(Cl)cc1,?,21µM*,-3%,?,?
N#C/C(=C/c1ccc(-c2ccc(Br)cc2)o1)C(=O)NC1CCCCC1,i,i,?,18µM*,-21%
CC1CCN(C(=O)c2cc3c(ccc4ccccc43)o2)CC1,i,i,0%,-4%,?
CC(C)(C)OC(=O)NCCCCCc1nnc(SCc2ccc(F)cc2)o1,?,i,12%,3%,?
COc1ccc(-c2csc(NC(=S)NC(=O)/C=C/c3ccc(C(C)C)cc3)n2)cc1OC,i,i,?,0%,2%
CCN1Cc2c(/C=C/c3ccccc3)nc3ccc(OC)cc3c2N(c2cccc(Cl)c2)C1,i,?,28%,26µM*,?
CCC(=O)Nc1ccc(C)cc1-c1nc2ccccc2n(CC(=O)Nc2ccccc2Cl)c1=O,i,i,nt,nt,nt
COc1cc2nc(=S)n3[nH]c(CCn4nc(C)cc4C)nc3c2cc1OC,?,?,13µM*,3%,?
Cn1c(=O)c2c(nc(NC3CCCCC3)n2CC(=O)C23CC4CC(CC(C4)C2)C3)n(C)c1=O,?,i,1%,17%,7.3µM*
CCOc1ccc(C2=Nc3ccc(Br)cc3C(c3ccc(N4CCOCC4)cc3)=NN2)cc1,i,i,4%,12%,?
CCCn1c(=O)c(C(=O)Nc2ccccc2)c(O)c2ccccc21,23µM*,?,-3%,6%,?
C[C@H]1CNC(=O)c2c(C(=O)Nc3cccc(Cl)c3)ncn21,i,i,nt,nt,nt
CCCN1CCN(CCCNC(=O)c2ccccc2NC(=O)C2=C(C)OCCS2)CC1,i,i,?,17%,?
CCOCCn1c(CN2CCN(c3cccc(Cl)c3)CC2)nc2c1c(=O)n(C)c(=O)n2C,i,i,-11%,-2%,?
